We go through 16 compounds from PubChem BioAssay.

For assay [1], the system named is Human papillomavirus type 1a protein E7 (residues 44-93). The assay can be described thus: HPV1a E7 fragment binders on microarrays, primary screen, biochemical, small-molecule microarray, residues 44-93, 635 nm fluorescence (AID 1108).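 Note: E7 fragment applied at 1 µg/mL in TBST for 1 h at 4 C; score combines spot fluorescence with its signal to noise ratio.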 As to conditions: small-molecule microarray binding, fluorescence 635 nm; higher = more signal.
A short description of assay [2]: modulators of HCV replicon luciferase signal, primary screen, HCV replication inhibitor project, Huh7 cells, luciferase reporter (AID 1109).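 Note: huh7 hepatoma cells harbouring a luciferase neomycin HCV replicon reporter; luciferase luminescence as measure of HCV replicon replication; test concentration not given here.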 As to conditions: 48 h, higher = more signal. A general note: In antiviral work, replicon cells carry a viral genome segment that copies itself.
Assay [3] has as its target Left-right determination factor 2 (Homo sapiens) (UniProt O00292). The assay can be described thus: LEFTY2 binders on small-molecule microarrays, primary screen, biochemical, small-molecule microarray, 635 nm fluorescence scan (AID 1110). The settings on record: LEFTY2 binding, higher = more signal.
In assay [4] the target is Calmodulin-1 (Homo sapiens) (UniProt P0DP23). Description: CALM1 binders on microarrays, EGTA buffer, profiling panel, biochemical, small-molecule microarray, Cy5-labelled CALM1 (AID 1111).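 Note: labelled calmodulin applied in Tris saline Tween buffer holding calcium plus EGTA and DTT.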 The settings on record: Cy5-CALM1 binding fluorescence, higher = more signal.
The target is the same in assay [5]. Description: calcium-bound CALM1 binders on microarrays, profiling panel, artefact control for SMM control-protein annotation, biochemical, small-molecule microarray, Cy5-labelled CALM1, plus calcium (AID 1112).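 Note: score merges spot fluorescence with signal to noise from triplicate slides.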 As to conditions: Cy5-CALM1 binding fluorescence, higher = more signal.
Assay [6] is described as follows: small-molecule microarray binders of probe aWnt5a, primary screen, biochemical, biotinylated probe, 635/667 nm fluorescence (AID 1113).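 Note: score merges 667 nm fluorescence intensity with signal-to-noise per printed feature.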 As to conditions: higher = more signal.
Assay [7] in a line: small-molecule microarray binders of probe aShh, primary screen, biochemical, biotinylated probe, 635/667 nm fluorescence (AID 1114).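 Note: probe is biotin-labelled aShh protein from a stem cell growth factor screen; measures binding of labelled protein to compounds printed on the slide; score merges feature fluorescence at 667 nm with signal-to-noise.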 As to conditions: higher = more signal.
Assay [8] is described as follows: small-molecule microarray binders of probe aNog, primary screen, biochemical, biotinylated probe, 635/667 nm fluorescence (AID 1115).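 Note: probe is biotinylated aNog protein used at 0.15 µg/mL for 1 h at 4 C; z-score combines 667 nm fluorescence of each spot with its signal to noise.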 The settings on record: higher = more signal.
The target of assay [9] is Torsin-1A-interacting protein 1 (Homo sapiens) (UniProt Q5JTV8). The assay can be described thus: LAP1 binders from COS7 cell lysate, primary screen, small-molecule microarray, 635/667 nm fluorescence (AID 1116). As to conditions: COS7-hLAP1 lysate binding, 635 nm fluorescence, higher = more signal.
Sequence of Torsin-1A-interacting protein 1 (Homo sapiens) (Q5JTV8 whole entry, looked up): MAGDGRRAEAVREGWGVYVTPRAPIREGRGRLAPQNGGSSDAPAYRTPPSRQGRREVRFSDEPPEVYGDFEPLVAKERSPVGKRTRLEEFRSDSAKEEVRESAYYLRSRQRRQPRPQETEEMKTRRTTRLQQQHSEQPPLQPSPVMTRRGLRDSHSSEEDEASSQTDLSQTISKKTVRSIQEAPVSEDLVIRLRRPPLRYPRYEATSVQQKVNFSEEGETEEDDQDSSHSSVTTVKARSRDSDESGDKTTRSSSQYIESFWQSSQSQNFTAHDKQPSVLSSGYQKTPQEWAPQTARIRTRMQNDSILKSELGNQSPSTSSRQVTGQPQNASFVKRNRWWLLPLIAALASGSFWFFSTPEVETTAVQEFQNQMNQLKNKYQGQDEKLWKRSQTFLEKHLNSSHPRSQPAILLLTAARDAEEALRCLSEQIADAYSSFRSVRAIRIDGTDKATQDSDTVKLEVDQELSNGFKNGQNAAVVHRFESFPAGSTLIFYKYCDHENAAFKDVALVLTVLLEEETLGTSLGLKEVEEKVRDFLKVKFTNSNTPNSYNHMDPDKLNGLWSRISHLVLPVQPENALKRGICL
Assay [10] has as its target Alpha-bungarotoxin (Bungarus multicinctus) (UniProt P60615). Description: alpha-bungarotoxin binders on microarray, profiling panel, artefact control for SMM control protein annotation, biochemical, small-molecule microarray, Alexa647 label, 635/667 nm fluorescence (AID 1117). As to conditions: alpha-BTX-A647 binding fluorescence, higher = more signal.

Sequence of Alpha-bungarotoxin (Bungarus multicinctus) (P60615 whole entry, looked up): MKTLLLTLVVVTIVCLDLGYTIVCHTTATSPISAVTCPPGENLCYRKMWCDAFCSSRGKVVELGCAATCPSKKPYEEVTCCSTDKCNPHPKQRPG
Sequence of Left-right determination factor 2 (Homo sapiens) (O00292 whole entry, looked up): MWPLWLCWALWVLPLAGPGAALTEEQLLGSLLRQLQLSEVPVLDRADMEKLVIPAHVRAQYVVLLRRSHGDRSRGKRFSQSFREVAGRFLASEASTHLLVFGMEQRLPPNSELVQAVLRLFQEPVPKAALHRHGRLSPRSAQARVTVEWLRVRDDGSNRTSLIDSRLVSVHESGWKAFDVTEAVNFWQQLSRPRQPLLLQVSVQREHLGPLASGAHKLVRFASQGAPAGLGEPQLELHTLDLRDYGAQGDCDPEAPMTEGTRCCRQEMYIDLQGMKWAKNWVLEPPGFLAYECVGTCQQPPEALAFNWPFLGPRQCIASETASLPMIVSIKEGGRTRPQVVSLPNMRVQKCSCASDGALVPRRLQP

On to `O=C1NCC(=O)N2[C@@H]1C[C@@H](C(=O)O)[C@H]2c1cccc(OCCO)c1`, for which the composite z-score in [1] turned out to be 1.57; in assay [3] it was 1.68; in [4] it was 2.17; in [5], 1.1; in assay [6], 1.38; in assay [7], 3.13. Moreover, the composite z-score in assay [8] was found to be 3.62; in assay [9] it was 4.92; in assay [10], 2.04. Moreover, the z-score in assay [2] is 0.19.

`C=CCC(OC(C)=O)[C@@H]1[C@@H](N(Cc2cccc3ccccc23)C(=O)c2ccc(-c3ccccc3)cc2)c2cc(OCCCO)ccc2N1C(=O)Cc1ccc(OC)cc1` (stereo not given in full): the composite z-score came out at 0.144 in assay [1]; 0.111 in [3]; 0.617 in [4]; 0.291 in assay [5]; 0.0479 in assay [6]; 0.149 in assay [7]. Further, the composite z-score in assay [8] is -0.0907; in assay [9], -0.0944; in assay [10] it was 0.373. The compound also gave a z-score in assay [2] of -1.36.

Take `CN(C)C(=O)[C@@]1(Cc2ccccc2CN=[N+]=[N-])N=C(c2ccc(OCCCO)cc2)O[C@H]1c1ccccc1`: the composite z-score in assay [1] was 0.993; in [3], -0.498; in assay [4], 0.691; in [5], 0.46; in assay [6], 0.0077; in [7], -0.0243. Also, the values for the composite z-score in [8], in assay [9] and in assay [10] were 1.83, 1.43 and 1.33, respectively. This compound yielded a z-score in assay [2] of -2.96.

On to `O=C1O[C@H](c2ccccc2)[C@H](c2ccccc2)N2[C@H]1[C@@H](C(=O)O)[C@]1(C(=O)Nc3ccc(C#CCCO)cc31)[C@H]2c1ccc(O)cc1`, for which the composite z-score is -0.038 in [1]; -0.603 in [3]; 0.415 in assay [4]; 0.869 in assay [5]; 0.0044 in assay [6]; -0.0324 in assay [7]. Also, the composite z-score was 1.08 in assay [8], 0.846 in assay [9] and 0.0639 in assay [10]. The compound also had a z-score in [2] of 0.101.

As for `COc1ccc([Si](C)(C)[C@@H]2[C@@H](CC(=O)N3Cc4ccccc4C[C@H]3CO)O[C@]3(C(=O)N(C)c4c(Br)cc(C)cc43)[C@H]2C)cc1`, the composite z-score is 1.37 in assay [1]; 0.637 in assay [3]; 0.0208 in assay [4]; 0.235 in [5]; 0.0078 in assay [6]; -0.0793 in assay [7]. Also, the figures for the composite z-score in assay [8], in assay [9] and in assay [10] were -0.454, 0.418 and 1.01, respectively. This compound gave a z-score in assay [2] of -4.43.

Take `COc1cc2c(cc1O)C(C1CC1)N(Cc1cc3c(cc1Br)OCO3)CC2` (stereo not given): the composite z-score in assay [1] was 0.0206; in [3], -1.25; in [4], -0.515; in assay [5], -0.58; in assay [6], -0.124; in assay [7], -0.134. The composite z-score in assay [8] was -0.33; in assay [9], -0.447; in [10], -0.745. The same compound gave a z-score in assay [2] of -3.51.

In the case of `C=C[C@H](COC(C)=O)N(C(=O)OC(C)(C)C)S(=O)(=O)c1ccc(Br)cc1`, the composite z-score is 0.4 in [1]; 0.467 in [3]; -0.159 in assay [4]; -0.907 in assay [5]; 0.205 in [6]; 0.113 in [7]. Moreover, the composite z-score in assay [8] was -0.0185; in assay [9], 0.395; in assay [10] it was 0.397. In assay [2], this compound gave a z-score of -0.757.

`COC(=O)C=C(CC(O)c1cccc(Cl)c1)OC` (stereo not given): the composite z-score in assay [1] is -0.734; in [3] it was -0.17; in [4], 1.27; in assay [5], 1.01; in [6] it was 0.23; in [7] it was 0.506. The composite z-score in [8] was found to be 1.93; in [9] it was 1.99; in [10] it was 1.51. The compound further came in with a z-score in [2] of -0.923.

Take `O=C1OCCC/C=C\[C@H]2OC34C=CCN(Cn5nnc6ccccc65)C(=O)[C@H]3N(CCO)C(=O)[C@@H]4C12` (stereo not given in full): the composite z-score in assay [1] was -0.249; in assay [3], -1.84; in assay [4], -0.173; in [5], 0.963; in [6], -0.187; in [7], 0.022. Besides, the figures for the composite z-score in assay [8], in [9] and in assay [10] were 0.235, -0.482 and -0.601, respectively. In assay [2], this compound came in with a z-score of -0.317.

With `C#CCNC(=O)[C@H](Cc1ccccc1)NC(=O)CCC(=O)O`, the composite z-score in [1] was -0.665; in assay [3] it was -0.0677; in assay [4], -1.48; in assay [5] it was -0.834; in assay [6] it was -0.12; in assay [7], -0.214. The values for the composite z-score in assay [8], in [9] and in [10] were -0.501, 0.409 and -0.368, respectively. Besides, in [2], the z-score is -0.25.

With `COc1ccc(C(O)C2C=CC3C(=O)N(C)C(=O)C3N2N2CCCCC2)c2ccccc12` (stereo not given), the composite z-score in assay [1] is 1.43; in [3], -0.129; in assay [4], 1.26; in [5], 0.639; in assay [6], 0.131; in [7], 0.476. Besides, the composite z-score in assay [8] was -0.0646; in assay [9] it was 0.826; in assay [10], 1.34. Besides, the z-score in assay [2] is -0.534.

As for `CN(C)C(=O)[C@]1(Cc2ccccc2N=[N+]=[N-])N=C(c2ccc(OCCCO)cc2)O[C@@H]1c1ccccc1`, the composite z-score in assay [1] is 1.08; in assay [3] it was 0.104; in [4], 0.516; in [5] it was 0.0377; in assay [6], -0.329; in assay [7], -0.116. Further, the composite z-score in [8] was 0.973; in [9] it was 0.897; in assay [10], 1.3. The z-score in assay [2] was -1.85.

Regarding `O=C(NCc1ccccc1)[C@@]1(CCS(=O)(=O)c2ccccc2)N=C(c2ccc(OCCCO)cc2)O[C@H]1c1ccccc1`, the composite z-score is 1.44 in assay [1]; -0.125 in assay [3]; 1.43 in assay [4]; 0.112 in assay [5]; 0.111 in [6]; 0.0055 in assay [7]. For the same compound, the composite z-score is -0.0597 in [8], 1.32 in assay [9] and 2.03 in [10]. The z-score in assay [2] is -2.25.

As to `C#CCN(CC=C(C)C)[C@H](CO)c1ccccc1`, the composite z-score in assay [1] is 0.309; in assay [3] it was 0.185; in [4] it was -0.171; in assay [5], -0.438; in assay [6], 0.0771; in assay [7] it was -0.279. In addition, the results for the composite z-score in assay [8], in [9] and in assay [10] were -0.176, 0.455 and 0.136, respectively. Also, the z-score in [2] was -0.817.

On to `CC(=O)N1Cc2ccccc2C[C@@]2(COC(c3ccc(OCCCO)cc3)=N2)C1=O`, for which the composite z-score in assay [1] was determined as 0.612; in [3], 0.827; in assay [4] it was 1.79; in assay [5] it was 0.845; in assay [6], 0.0587; in assay [7] it was 0.412. Besides, the composite z-score in assay [8] was 0.114; in assay [9], 1.7; in [10], 1.88. In assay [2], the z-score is -1.62.

Regarding `C=C(CCCC)C(=O)CC[C@H](OC(=O)c1cccnc1)c1ccccc1OCCO`, the composite z-score in assay [1] is -0.935; in assay [3], -0.154; in assay [4] it was -0.398; in assay [5] it was -0.95; in assay [6], -0.0758; in assay [7] it was -0.102. Further, the results for the composite z-score in [8], in assay [9] and in [10] were -0.136, -0.0529 and -0.0583, respectively. Besides, the z-score in [2] was -2.46.
